# According to PubChem BioAssay:
# Results filed as inconclusive are left out. Calls of active or inactive are those of the source. Unless noted, the limit is not given here; nearly all actives have AC50 up to about 27 µM.
# Assay: viability loss in pontine glioma line – cell-based, SU-DIPG-XIII, MIPE4.0, CellTiter-Glo, qHTS, dose response (AID 1347061; cut-off not given, nearly all actives have AC50 up to about 37 µM;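 also: cells exposed to compound for 48 hours before readout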)
# Settings: CellTiter-Glo ATP luminescence
SMILES,AC50,outcome
COc1ccc([C@@H]2CC(=O)c3c(O)cc(O[C@@H]4O[C@H](CO[C@@H]5O[C@@H](C)[C@H](O)[C@@H](O)[C@H]5O)[C@@H](O)[C@H](O)[C@H]4O)cc3O2)cc1O,14800 nM (active),–
C[C@H]1O[C@@H](O[C@H]2[C@@H](O)C[C@H](O[C@H]3[C@@H](O)C[C@H](O[C@H]4CC[C@@]5(C)[C@H](CC[C@@H]6[C@@H]5C[C@@H](O)[C@]5(C)[C@@H](C7=CC(=O)OC7)CC[C@]65O)C4)O[C@@H]3C)O[C@@H]2C)C[C@H](O)[C@@H]1O,95.9 nM (active),–
CC1(C)[C@@H](O[C@H]2O[C@H](C(=O)O)[C@@H](O)[C@H](O)[C@H]2O[C@@H]2O[C@H](C(=O)O)[C@@H](O)[C@H](O)[C@H]2O)CC[C@]2(C)[C@H]3C(=O)C=C4[C@@H]5C[C@@](C)(C(=O)O)CC[C@]5(C)CC[C@@]4(C)[C@]3(C)CC[C@@H]12,–,inactive
CCC[C@@H]1C[C@@H](C(=O)N[C@@H]([C@H]2O[C@H](SC)[C@H](O)[C@@H](O)[C@H]2O)[C@@H](C)O)N(C)C1,–,inactive
COc1c(O)cc2c(c1O)[C@@H]1O[C@H](CO)[C@@H](O)[C@H](O)[C@H]1OC2=O,–,inactive
CN[C@H](CC(C)C)C(=O)N[C@H]1C(=O)N[C@@H](CC(N)=O)C(=O)N[C@H]2C(=O)N[C@H]3C(=O)N[C@H](C(=O)N[C@H](C(=O)O)c4cc(O)cc(O)c4-c4cc3ccc4O)[C@H](O)c3ccc(c(Cl)c3)Oc3cc2cc(c3O[C@@H]2O[C@H](CO)[C@@H](O)[C@H](O)[C@H]2O[C@H]2C[C@](C)(N)[C@H](O)[C@H](C)O2)Oc2ccc(cc2Cl)[C@H]1O,–,inactive
C=C(C)[C@@H]1CC[C@]2(C(=O)O)CC[C@]3(C)[C@H](CC[C@@H]4[C@@]5(C)CC[C@H](O)C(C)(C)[C@@H]5CC[C@]43C)[C@@H]12,–,inactive
C[C@@H]1[C@H](O)[C@@H](C)/C=C/C=C/C=C/C=C/C=C/C=C/C=C/[C@H](O[C@@H]2O[C@H](C)[C@@H](O)[C@H](N)[C@@H]2O)C[C@@H]2O[C@](O)(C[C@@H](O)C[C@@H](O)[C@H](O)CC[C@@H](O)C[C@@H](O)CC(=O)O[C@H]1C)C[C@H](O)[C@H]2C(=O)O,833 nM (active),–
Nc1ccn([C@@H]2O[C@H](CO)[C@@H](O)[C@H]2O)c(=O)n1,–,inactive
CC(C)(S)[C@@H](N)C(=O)O,–,inactive
C[C@H](CCC(=O)O)[C@H]1CC[C@H]2[C@@H]3[C@H](O)C[C@@H]4C[C@H](O)CC[C@]4(C)[C@H]3CC[C@]12C,–,inactive
CCC(=O)NCC[C@@H]1CCc2ccc3c(c21)CCO3,–,inactive
O=C1c2c(O)cccc2[C@H]([C@@H]2O[C@H](CO)[C@@H](O)[C@H](O)[C@H]2O)c2cc(CO)cc(O)c21,–,inactive
CC(=O)[C@H]1CC[C@H]2[C@@H]3CCC4=CC(=O)CC[C@]4(C)[C@H]3CC[C@]12C,1870 nM (active),–
N=c1ccn2c(n1)O[C@H]1[C@H](O)[C@@H](CO)O[C@H]12,–,inactive
CC1(C)[C@@H](O)CC[C@]2(C)[C@H]3C(=O)C=C4[C@@H]5C[C@@](C)(C(=O)O)CC[C@]5(C)CC[C@@]4(C)[C@]3(C)CC[C@@H]12,–,inactive
COc1ccc(CCC(=O)c2c(O)cc(O[C@@H]3O[C@H](CO)[C@@H](O)[C@H](O)[C@H]3O[C@@H]3O[C@@H](C)[C@H](O)[C@@H](O)[C@H]3O)cc2O)cc1O,2350 nM (active),–
COC1=C(OC)C(=O)C(C/C=C(\C)CC/C=C(\C)CC/C=C(\C)CC/C=C(\C)CC/C=C(\C)CC/C=C(\C)CC/C=C(\C)CC/C=C(\C)CC/C=C(\C)CCC=C(C)C)=C(C)C1=O,–,inactive
C[C@@]12C[C@@]3(O)O[C@@H](O1)[C@]1(COC(=O)c4ccccc4)[C@H]3C[C@@]12O[C@@H]1O[C@H](CO)[C@@H](O)[C@H](O)[C@H]1O,–,inactive
C[C@H]1C[C@H]2[C@@H]3CCC4=CC(=O)C=C[C@]4(C)[C@@]3(F)[C@@H](O)C[C@]2(C)[C@@]1(O)C(=O)CO,–,inactive

# Assay: viability loss in pontine glioma line – cell-based, JHH-DIPG-1, MIPE4.0, CellTiter-Glo, qHTS, dose response (AID 1347062);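 as to AC50: cells exposed to compound for two days before readout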
# Settings: JHH-DIPG-1 viability, CellTiter-Glo ATP luminescence
SMILES,AC50,outcome
COc1cc([C@@H]2c3cc4c(cc3[C@H](O)[C@H]3COC(=O)[C@@H]23)OCO4)cc(OC)c1OC,235 nM (active),–
C[C@H]1O[C@@H](O[C@H]2[C@@H](O)C[C@H](O[C@H]3[C@@H](O)C[C@H](O[C@H]4CC[C@@]5(C)[C@H](CC[C@@H]6[C@@H]5C[C@@H](O)[C@]5(C)[C@@H](C7=CC(=O)OC7)CC[C@]65O)C4)O[C@@H]3C)O[C@@H]2C)C[C@H](O)[C@@H]1O,30.3 nM (active),–
CC1(C)[C@@H](O[C@H]2O[C@H](C(=O)O)[C@@H](O)[C@H](O)[C@H]2O[C@@H]2O[C@H](C(=O)O)[C@@H](O)[C@H](O)[C@H]2O)CC[C@]2(C)[C@H]3C(=O)C=C4[C@@H]5C[C@@](C)(C(=O)O)CC[C@]5(C)CC[C@@]4(C)[C@]3(C)CC[C@@H]12,–,inactive
CCC[C@@H]1C[C@@H](C(=O)N[C@@H]([C@H]2O[C@H](SC)[C@H](O)[C@@H](O)[C@H]2O)[C@@H](C)O)N(C)C1,–,inactive
COc1c(O)cc2c(c1O)[C@@H]1O[C@H](CO)[C@@H](O)[C@H](O)[C@H]1OC2=O,–,inactive
CN[C@H](CC(C)C)C(=O)N[C@H]1C(=O)N[C@@H](CC(N)=O)C(=O)N[C@H]2C(=O)N[C@H]3C(=O)N[C@H](C(=O)N[C@H](C(=O)O)c4cc(O)cc(O)c4-c4cc3ccc4O)[C@H](O)c3ccc(c(Cl)c3)Oc3cc2cc(c3O[C@@H]2O[C@H](CO)[C@@H](O)[C@H](O)[C@H]2O[C@H]2C[C@](C)(N)[C@H](O)[C@H](C)O2)Oc2ccc(cc2Cl)[C@H]1O,–,inactive
C=C(C)[C@@H]1CC[C@]2(C(=O)O)CC[C@]3(C)[C@H](CC[C@@H]4[C@@]5(C)CC[C@H](O)C(C)(C)[C@@H]5CC[C@]43C)[C@@H]12,–,inactive
C[C@@H]1[C@H](O)[C@@H](C)/C=C/C=C/C=C/C=C/C=C/C=C/C=C/[C@H](O[C@@H]2O[C@H](C)[C@@H](O)[C@H](N)[C@@H]2O)C[C@@H]2O[C@](O)(C[C@@H](O)C[C@@H](O)[C@H](O)CC[C@@H](O)C[C@@H](O)CC(=O)O[C@H]1C)C[C@H](O)[C@H]2C(=O)O,1320 nM (active),–
COc1ccc(-c2cc(=O)c3c(O)cc(O[C@@H]4O[C@H](CO[C@@H]5O[C@@H](C)[C@H](O)[C@@H](O)[C@H]5O)[C@@H](O)[C@H](O)[C@H]4O)cc3o2)cc1O,–,inactive
CC(C)(O)CC[C@@H](O)[C@](C)(O)[C@H]1CC[C@@]2(O)C3=CC(=O)[C@@H]4C[C@@H](O)[C@@H](O)C[C@]4(C)[C@H]3CC[C@]12C,–,inactive
Nc1ccn([C@@H]2O[C@H](CO)[C@@H](O)[C@H]2O)c(=O)n1,–,inactive
COc1cc([C@@H]2c3cc4c(cc3[C@@H](O[C@@H]3O[C@@H]5CO[C@@H](c6cccs6)O[C@H]5[C@H](O)[C@H]3O)[C@H]3COC(=O)[C@H]23)OCO4)cc(OC)c1O,13200 nM (active),–
CC(C)(S)[C@@H](N)C(=O)O,–,inactive
C[C@H](CCC(=O)O)[C@H]1CC[C@H]2[C@@H]3[C@H](O)C[C@@H]4C[C@H](O)CC[C@]4(C)[C@H]3CC[C@]12C,–,inactive
CCC(=O)NCC[C@@H]1CCc2ccc3c(c21)CCO3,–,inactive
O=C1c2c(O)cccc2[C@H]([C@@H]2O[C@H](CO)[C@@H](O)[C@H](O)[C@H]2O)c2cc(CO)cc(O)c21,–,inactive
CC[C@@]1(O)C[C@H](O[C@H]2C[C@H](N(C)C)[C@H](O[C@H]3C[C@H](O)[C@H](O[C@H]4CCC(=O)[C@H](C)O4)[C@H](C)O3)[C@H](C)O2)c2c(cc3c(c2O)C(=O)c2c(O)cccc2C3=O)[C@H]1C(=O)OC,332 nM (active),–
CC(=O)[C@H]1CC[C@H]2[C@@H]3CCC4=CC(=O)CC[C@]4(C)[C@H]3CC[C@]12C,–,inactive
N=c1ccn2c(n1)O[C@H]1[C@H](O)[C@@H](CO)O[C@H]12,–,inactive
CC1(C)[C@@H](O)CC[C@]2(C)[C@H]3C(=O)C=C4[C@@H]5C[C@@](C)(C(=O)O)CC[C@]5(C)CC[C@@]4(C)[C@]3(C)CC[C@@H]12,–,inactive
COc1ccc(CCC(=O)c2c(O)cc(O[C@@H]3O[C@H](CO)[C@@H](O)[C@H](O)[C@H]3O[C@@H]3O[C@@H](C)[C@H](O)[C@@H](O)[C@H]3O)cc2O)cc1O,–,inactive
COC1=C(OC)C(=O)C(C/C=C(\C)CC/C=C(\C)CC/C=C(\C)CC/C=C(\C)CC/C=C(\C)CC/C=C(\C)CC/C=C(\C)CC/C=C(\C)CC/C=C(\C)CCC=C(C)C)=C(C)C1=O,–,inactive
C[C@@]12C[C@@]3(O)O[C@@H](O1)[C@]1(COC(=O)c4ccccc4)[C@H]3C[C@@]12O[C@@H]1O[C@H](CO)[C@@H](O)[C@H](O)[C@H]1O,–,inactive
C[C@H]1C[C@H]2[C@@H]3CCC4=CC(=O)C=C[C@]4(C)[C@@]3(F)[C@@H](O)C[C@]2(C)[C@@]1(O)C(=O)CO,–,inactive
